The text below walks through data of PubChem BioAssay (EPA / NIEHS).

Each structure is given as a SMILES string. Several values for one entry are separate records, joined by “and”; a condition that tells them apart may be missing. Equal entries are not always repeated. Inconclusive results are not listed. Where a structure was tested more than once in an assay, its records may differ in their call. Activity calls are given as the source filed them. Rule for the calls, unless noted: active = hit-call score of the fitted dose curve at least 0.9, where 1 is the maximum; inactive = score below 0.9.

Experiment [1] in a line: BSK_4H_Eotaxin3: BioMAP Diversity Plus: 4H Assay for Eotaxin 3 Biomarker Activity (AID 2283000).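 For outcome: CCL26 protein level quantified by ELISA in parallel with SRB cytotoxicity check.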 The conditions noted are these: primary human endothelial cells (HUVEC); actives raise or lower the signal. A digest of the protocol:
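Endothelial primary cells (human umbilical vein) exposed to compound for 24 h. ELISA detection of Eotaxin-3.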

The target in experiment [2] is human Peroxisome Proliferator-activated Receptor delta (PPARd), PPARD (gene 5467) (UniProt Q03181). Put plainly: ATG_PPARd_TRANS: Attagene TRANS-FACTORIAL HepG2 Assay for human Peroxisome Proliferator-activated Receptor delta (PPARd) (AID 2283002; active = hit-call score of the fitted dose curve at least 0.9, where 1 is the maximum). Summed up: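 Read-out is induced reporter mRNA, quantified by RT-PCR with fluorescent labelling and capillary electrophoresis after 24 h dosing. Cells are HepG2 transiently carrying multiple GAL4-UAS reporter units driven by exogenous NR-GAL4 chimeras; DMSO serves as baseline.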

Read-out in experiment [3]: Intercellular Adhesion Molecule 1 (ICAM1), ICAM1 (gene 3383)
The experiment is described as follows: BSK_3C_ICAM1: BioMAP Diversity Plus: 3C Assay for Intercellular Adhesion Molecule 1 (ICAM1) Biomarker Activity (AID 2283003). The conditions noted are these: primary human endothelial cells (HUVEC); actives raise or lower the signal. Summed up: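 Using DMSO as baseline, bidirectional curve fitting was applied to ICAM-1 ELISA signals from HUVEC in the 3C system, measured 24 h after compound addition.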

Experiment [4] can be described thus: BSK_3C_Proliferation: Cell Proliferation Assessment in the BioMAP Diversity Plus: 3C Assay (AID 2283006).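 For AC50: potency may reflect either rise or fall in cell number versus DMSO.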 The conditions noted are these: primary human endothelial cells (HUVEC). Summed up: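 Measured here: sulforhodamine B (0.1%) staining of TCA-fixed sub-confluent umbilical vein endothelial cultures 48 h post-dosing, absorbance 560 nm. DMSO served as negative control and baseline; both signal gain and loss were modelled.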

Experiment [5] deals with Peroxisome proliferator-activated receptor gamma (Homo sapiens) (UniProt P37231). Put plainly: ATG_PPARg_TRANS: Attagene TRANS-FACTORIAL HepG2 Assay for human Peroxisome Proliferator-activated Receptor-gamma (PPARg) (AID 2283007; active = hit-call score of the fitted dose curve at least 0.9, where 1 is the maximum). A digest of the protocol: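 A TRANS-format multiplexed reporter assay measures activity of an exogenous chimeric NR-Gal4 protein in HepG2 cells. After 24 h of chemical exposure, reporter transcripts are amplified, fluorescently labelled and sized by capillary electrophoresis, with gain of signal scored against DMSO.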

The target of experiment [6] is Nuclear receptor subfamily 1 group I member 2 (Homo sapiens) (UniProt O75469). Put plainly: ATG_PXR_TRANS: Attagene TRANS-FACTORIAL HepG2 Assay for human Pregnane X Receptor (PXR) (AID 2283008; active = hit-call score of the fitted dose curve at least 0.9, where 1 is the maximum). Summed up: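 Transactivation by exogenous PXR–GAL4 fusion measured as reporter transcript induction after 24 h compound treatment of transfected human HepG2 cells. Read-out via RT-PCR and capillary electrophoresis of labelled fragments, fitted upward relative to DMSO.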

Experiment [7] deals with Retinoic acid receptor RXR-alpha (Homo sapiens) (UniProt P19793). Put plainly: ATG_RXRa_TRANS: Attagene TRANS-FACTORIAL HepG2 Assay for human Retinoid X Receptor alpha (RXRa) (AID 2283012; active = hit-call score of the fitted dose curve at least 0.9, where 1 is the maximum). Summed up: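 Chimeric NR-GAL4 trans-activation in HepG2, 24 h treatment; reporter transcripts quantified by fluorescence on capillary electrophoresis, analysed for upward change from DMSO.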

Experiment [8] deals with human Retinoid X Receptor beta (RXRb), RXRB (gene 6257) (UniProt P28702). The experiment is described as follows: ATG_RXRb_TRANS: Attagene TRANS-FACTORIAL HepG2 Assay for human Retinoid X Receptor beta (RXRb) (AID 2283013; active = hit-call score of the fitted dose curve at least 0.9, where 1 is the maximum). Summed up:
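After a 24 h incubation with test chemical, transfected HepG2 cells carrying NR-Gal4 fusions and GAL4-UAS reporter transcription units yield RNA whose reporter cDNA is FAM-labelled, HpaI-cut and sized by capillary electrophoresis; increases over DMSO are scored.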

The target in experiment [9] is human Thyroid Receptor alpha (THRa1), THRA (gene 7067) (UniProt P10827). The experiment is described as follows: ATG_THRa1_TRANS: Attagene TRANS-FACTORIAL HepG2 Assay for human Thyroid Receptor alpha (THRa1) (AID 2283014; active = hit-call score of the fitted dose curve at least 0.9, where 1 is the maximum). Summed up:
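First, HepG2 cells receive multiple GAL4-UAS reporter units and the chimeric receptor. They are then dosed for 24 h, after which RNA is reverse-transcribed, amplified, labelled, HpaI-cut and sized by capillary electrophoresis; gain relative to DMSO is scored.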

Read-out in experiment [10]: Interleukin-1 alpha (IL1a), IL1A (gene 3552)
Put plainly: BSK_BE3C_IL1a: BioMAP Diversity Plus: BE3C Assay for Interleukin-1 alpha (IL1a) Biomarker Activity (AID 2283016). The following applies: primary human bronchial epithelial cells; actives raise or lower the signal. A digest of the protocol:
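Measured in human lung primary bronchial epithelial cells: IL-1a by ELISA at 24 h after dosing, with bidirectional fitting against DMSO.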

Read-out in experiment [11]: Monocyte Chemoattractant Protein-1 (MCP1), CCL2 (gene 6347)
Put plainly: BSK_4H_MCP1: BioMAP Diversity Plus: 4H Assay for Monocyte Chemoattractant Protein-1 (MCP1) Biomarker Activity (AID 2283018). The following applies: primary human endothelial cells (HUVEC); actives raise or lower the signal. A digest of the protocol:
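Primary human umbilical vein endothelium is exposed to chemical for 24 h before MCP-1 is assayed by ELISA. Concentration-response fitted bidirectionally relative to DMSO.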

Read-out in experiment [12]: Interleukin-8 (IL8), CXCL8 (gene 3576)
Put plainly: BSK_3C_IL8: BioMAP Diversity Plus: 3C Assay for Interleukin-8 (IL8) Biomarker Activity (AID 2283020). The following applies: primary human endothelial cells (HUVEC); actives raise or lower the signal. A digest of the protocol:
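Using DMSO-treated wells as the baseline, bidirectional curve fitting was applied to ELISA-measured IL-8 from human umbilical vein endothelial cultures sampled 24 h after compound addition.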

Read-out in experiment [13]: Monokine induced gamma interferon (MIG), CXCL9 (gene 4283)
The experiment is described as follows: BSK_3C_MIG: BioMAP Diversity Plus: 3C Assay for Monokine induced gamma interferon (MIG) Biomarker Activity (AID 2283021).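 For AC50: MIG protein level measured by immunoassay in the treated endothelial cultures.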 The following applies: primary human endothelial cells (HUVEC); actives raise or lower the signal. Summed up: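 ELISA-measured MIG in dosed HUVEC 3C cultures at 24 h, analysed by bidirectional fitting with DMSO defining baseline activity.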

The target in experiment [14] is human Peroxisome Proliferator-activated Receptor alpha (PPARa), PPARA (gene 5465) (UniProt Q07869). Put plainly: ATG_PPARa_TRANS: Attagene TRANS-FACTORIAL HepG2 Assay for human Peroxisome Proliferator-activated Receptor alpha (PPARa) (AID 2283001; active = hit-call score of the fitted dose curve at least 0.9, where 1 is the maximum). A digest of the protocol:
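Transfected HepG2 cells treated with test chemical for 24 h. RNA isolated, reverse-transcribed with oligo(dT), PCR-amplified, FAM-labelled and HpaI-digested. Fragments sized by capillary electrophoresis; gain-of-signal fit relative to DMSO.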

The target in experiment [15] is human RAR-related Orphan Receptor gamma (RORg), RORC (gene 6097) (UniProt P51449). Put plainly: ATG_RORg_TRANS: Attagene TRANS-FACTORIAL HepG2 Assay for human RAR-related Orphan Receptor gamma (RORg) (AID 2283011; active = hit-call score of the fitted dose curve at least 0.9, where 1 is the maximum). Summed up:
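Activity is scored as increase in GAL4-UAS reporter mRNA over DMSO, detected by fluorescent RT-PCR and capillary electrophoresis in HepG2 cells transiently expressing a RORg-Gal4 chimera, 24 h after dosing.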

Read-out in experiment [16]: E-selectin (Homo sapiens) (UniProt P16581)
Put plainly: BSK_3C_Eselectin: BioMAP Diversity Plus: 3C Assay for Eselectin Biomarker Activity (AID 2283015).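 Note: cell surface E-selectin protein quantified by ELISA 24 h after dosing.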 The conditions noted are these: primary human endothelial cells (HUVEC); actives raise or lower the signal. Summed up:
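Human vascular endothelium from umbilical vein is exposed to test chemicals for 24 h. E-selectin levels are read by ELISA and compared with DMSO controls.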

Read-out in experiment [17]: Monocyte Chemoattractant Protein-1 (MCP1), CCL2 (gene 6347)
The experiment is described as follows: BSK_3C_MCP1: BioMAP Diversity Plus: 3C Assay for Monocyte Chemoattractant Protein-1 (MCP1) Biomarker Activity (AID 2283017). The conditions noted are these: primary human endothelial cells (HUVEC); actives raise or lower the signal. Summed up: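 Endothelial cells from human umbilical vein are dosed with chemical, cultured 24 h, then assayed for MCP-1 by ELISA; both increases and decreases are modelled against DMSO controls.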

Experiment [18] deals with human Retinoic Acid Receptor beta (RARb), RARB (gene 5915) (UniProt P10826). The experiment is described as follows: ATG_RARb_TRANS: Attagene TRANS-FACTORIAL HepG2 Assay for human Retinoic Acid Receptor beta (AID 2283004; active = hit-call score of the fitted dose curve at least 0.9, where 1 is the maximum). Summed up:
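HepG2, transient MRTU transfection, NR–Gal4 chimera, 24 h treatment; RT-PCR plus CE fluorescence detection of reporter mRNA; gain of signal vs DMSO.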

The target of experiment [19] is Retinoic acid receptor alpha (Homo sapiens) (UniProt P10276). The experiment is described as follows: ATG_RARa_TRANS: Attagene TRANS-FACTORIAL HepG2 Assay for human Retinoic Acid Receptor alpha (RARa) (AID 2283005; active = hit-call score of the fitted dose curve at least 0.9, where 1 is the maximum). A digest of the protocol: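 Reporter transcripts, measured by RT-PCR with fluorescent labeling and capillary electrophoresis after 24 h dosing, reflect activity of an exogenous human RARa–GAL4 fusion in transiently transfected HepG2. Fitted for increase relative to DMSO.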

Read-out in experiment [20]: Human Leukocyte Antigen - DR isotype (HLADR), HLA-DRA (gene 3122)
Put plainly: BSK_3C_HLADR: BioMAP Diversity Plus: 3C Assay for Human Leukocyte Antigen - DR isotype (HLADR) Biomarker Activity (AID 2283019).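 Note: ELISA of cell-surface HLA-DR on HUVEC 24 h after dosing.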 The following applies: primary human endothelial cells (HUVEC); actives raise or lower the signal. Summed up:
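Endothelial cells from human umbilical vein are treated with test chemical; after 24 h, HLA-DR levels are measured by ELISA. Data are fitted in both directions using DMSO as the baseline.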

Sequence of human Retinoid X Receptor beta (RXRb), RXRB (gene 6257) (P28702 whole entry, looked up, the tested form may be a part): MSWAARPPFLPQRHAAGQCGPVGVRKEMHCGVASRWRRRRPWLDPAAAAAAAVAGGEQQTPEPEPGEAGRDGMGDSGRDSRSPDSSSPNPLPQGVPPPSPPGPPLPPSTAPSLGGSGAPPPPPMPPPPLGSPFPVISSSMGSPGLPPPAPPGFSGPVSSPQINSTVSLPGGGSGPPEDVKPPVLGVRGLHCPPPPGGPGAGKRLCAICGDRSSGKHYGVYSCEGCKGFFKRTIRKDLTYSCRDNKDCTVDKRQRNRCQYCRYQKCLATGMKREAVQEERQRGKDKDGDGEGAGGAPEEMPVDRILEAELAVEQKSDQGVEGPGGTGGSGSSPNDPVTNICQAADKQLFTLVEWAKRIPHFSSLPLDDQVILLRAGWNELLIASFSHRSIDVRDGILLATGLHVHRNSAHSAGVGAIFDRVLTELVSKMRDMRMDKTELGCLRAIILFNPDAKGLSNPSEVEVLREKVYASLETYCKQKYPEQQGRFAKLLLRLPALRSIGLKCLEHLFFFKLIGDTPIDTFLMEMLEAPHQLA
Sequence of E-selectin (Homo sapiens) (P16581 whole entry, looked up): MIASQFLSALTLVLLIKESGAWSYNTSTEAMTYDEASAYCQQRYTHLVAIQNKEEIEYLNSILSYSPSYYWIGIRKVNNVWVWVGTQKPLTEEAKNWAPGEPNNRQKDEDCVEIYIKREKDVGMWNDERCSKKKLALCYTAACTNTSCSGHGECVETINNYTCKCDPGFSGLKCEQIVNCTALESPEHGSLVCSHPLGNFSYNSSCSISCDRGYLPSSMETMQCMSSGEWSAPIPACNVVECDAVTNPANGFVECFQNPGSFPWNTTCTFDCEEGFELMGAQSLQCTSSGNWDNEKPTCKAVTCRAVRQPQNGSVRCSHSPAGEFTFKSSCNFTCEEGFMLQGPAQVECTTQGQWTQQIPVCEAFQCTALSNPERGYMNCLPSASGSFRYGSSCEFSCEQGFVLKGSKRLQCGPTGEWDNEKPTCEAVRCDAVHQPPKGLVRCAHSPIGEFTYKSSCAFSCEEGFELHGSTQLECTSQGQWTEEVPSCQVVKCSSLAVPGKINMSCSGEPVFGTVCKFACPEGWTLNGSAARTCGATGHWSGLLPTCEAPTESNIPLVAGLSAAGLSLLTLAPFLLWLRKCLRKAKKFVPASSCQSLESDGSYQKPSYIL
Sequence of human RAR-related Orphan Receptor gamma (RORg), RORC (gene 6097) (P51449 whole entry, looked up, the tested form may be a part): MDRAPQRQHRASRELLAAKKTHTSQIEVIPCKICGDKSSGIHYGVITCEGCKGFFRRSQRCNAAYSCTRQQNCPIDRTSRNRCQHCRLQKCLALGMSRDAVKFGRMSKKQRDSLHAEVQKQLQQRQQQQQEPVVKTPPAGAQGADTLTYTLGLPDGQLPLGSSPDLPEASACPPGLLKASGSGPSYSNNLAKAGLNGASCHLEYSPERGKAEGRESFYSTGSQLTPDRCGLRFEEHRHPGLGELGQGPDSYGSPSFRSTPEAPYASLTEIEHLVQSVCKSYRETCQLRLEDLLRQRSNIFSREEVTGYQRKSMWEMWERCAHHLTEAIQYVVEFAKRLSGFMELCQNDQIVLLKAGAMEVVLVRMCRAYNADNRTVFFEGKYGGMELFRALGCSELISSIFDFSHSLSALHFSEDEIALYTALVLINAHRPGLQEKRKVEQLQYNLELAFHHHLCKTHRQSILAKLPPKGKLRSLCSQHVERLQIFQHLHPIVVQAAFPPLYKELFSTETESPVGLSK
Sequence of human Thyroid Receptor alpha (THRa1), THRA (gene 7067) (P10827 whole entry, looked up, the tested form may be a part): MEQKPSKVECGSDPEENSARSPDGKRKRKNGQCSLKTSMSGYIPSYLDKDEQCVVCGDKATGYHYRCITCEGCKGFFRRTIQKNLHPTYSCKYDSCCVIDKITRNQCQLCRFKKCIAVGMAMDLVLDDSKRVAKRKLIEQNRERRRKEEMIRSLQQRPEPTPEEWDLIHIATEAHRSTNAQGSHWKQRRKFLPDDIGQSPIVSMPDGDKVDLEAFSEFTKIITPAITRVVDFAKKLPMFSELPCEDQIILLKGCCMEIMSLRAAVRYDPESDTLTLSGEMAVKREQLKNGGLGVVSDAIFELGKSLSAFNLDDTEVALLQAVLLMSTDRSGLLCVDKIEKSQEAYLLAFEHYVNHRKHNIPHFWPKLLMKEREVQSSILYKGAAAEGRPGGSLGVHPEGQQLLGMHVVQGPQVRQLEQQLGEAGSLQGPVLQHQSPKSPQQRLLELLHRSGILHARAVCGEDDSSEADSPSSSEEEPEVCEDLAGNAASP
Sequence of Nuclear receptor subfamily 1 group I member 2 (Homo sapiens) (O75469 whole entry, looked up, the tested form may be a part): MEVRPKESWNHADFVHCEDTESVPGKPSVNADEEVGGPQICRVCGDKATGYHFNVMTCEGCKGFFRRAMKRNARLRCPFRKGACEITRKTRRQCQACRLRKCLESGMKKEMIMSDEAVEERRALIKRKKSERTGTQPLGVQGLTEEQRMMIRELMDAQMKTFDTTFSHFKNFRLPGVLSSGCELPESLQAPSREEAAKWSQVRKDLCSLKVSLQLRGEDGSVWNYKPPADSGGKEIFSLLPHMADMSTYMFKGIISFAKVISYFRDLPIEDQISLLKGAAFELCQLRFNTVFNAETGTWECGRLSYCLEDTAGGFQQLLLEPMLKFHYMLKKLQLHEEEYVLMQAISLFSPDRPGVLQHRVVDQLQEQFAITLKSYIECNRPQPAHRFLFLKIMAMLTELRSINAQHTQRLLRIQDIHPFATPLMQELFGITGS
Sequence of Peroxisome proliferator-activated receptor gamma (Homo sapiens) (P37231 whole entry, looked up, the tested form may be a part): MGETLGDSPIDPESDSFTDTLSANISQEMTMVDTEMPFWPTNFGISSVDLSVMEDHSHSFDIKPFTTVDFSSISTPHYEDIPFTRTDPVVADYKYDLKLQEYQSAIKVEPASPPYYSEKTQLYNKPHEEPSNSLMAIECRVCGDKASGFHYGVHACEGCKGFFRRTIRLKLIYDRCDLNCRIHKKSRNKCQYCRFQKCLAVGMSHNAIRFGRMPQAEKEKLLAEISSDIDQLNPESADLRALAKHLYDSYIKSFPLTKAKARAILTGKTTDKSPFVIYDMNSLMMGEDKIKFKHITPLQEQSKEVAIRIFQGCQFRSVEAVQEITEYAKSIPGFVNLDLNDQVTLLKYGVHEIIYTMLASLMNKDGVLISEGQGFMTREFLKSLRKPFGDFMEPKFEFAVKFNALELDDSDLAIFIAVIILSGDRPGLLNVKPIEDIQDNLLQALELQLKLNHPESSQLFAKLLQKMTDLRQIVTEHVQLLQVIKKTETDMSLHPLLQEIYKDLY
Sequence of Retinoic acid receptor RXR-alpha (Homo sapiens) (P19793 whole entry, looked up, the tested form may be a part): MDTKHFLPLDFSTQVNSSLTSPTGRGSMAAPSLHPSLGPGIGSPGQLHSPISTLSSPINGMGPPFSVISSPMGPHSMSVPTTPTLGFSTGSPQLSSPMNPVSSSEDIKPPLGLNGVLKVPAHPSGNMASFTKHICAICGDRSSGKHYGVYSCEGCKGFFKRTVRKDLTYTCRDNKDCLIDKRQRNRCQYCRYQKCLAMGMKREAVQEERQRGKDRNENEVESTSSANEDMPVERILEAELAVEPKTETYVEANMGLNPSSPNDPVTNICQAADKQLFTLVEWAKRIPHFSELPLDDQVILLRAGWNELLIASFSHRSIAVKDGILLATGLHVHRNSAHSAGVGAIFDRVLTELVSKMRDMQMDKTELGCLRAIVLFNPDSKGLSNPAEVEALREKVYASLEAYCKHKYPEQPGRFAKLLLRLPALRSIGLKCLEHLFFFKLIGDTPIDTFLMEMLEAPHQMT
Sequence of human Peroxisome Proliferator-activated Receptor delta (PPARd), PPARD (gene 5467) (Q03181 whole entry, looked up, the tested form may be a part): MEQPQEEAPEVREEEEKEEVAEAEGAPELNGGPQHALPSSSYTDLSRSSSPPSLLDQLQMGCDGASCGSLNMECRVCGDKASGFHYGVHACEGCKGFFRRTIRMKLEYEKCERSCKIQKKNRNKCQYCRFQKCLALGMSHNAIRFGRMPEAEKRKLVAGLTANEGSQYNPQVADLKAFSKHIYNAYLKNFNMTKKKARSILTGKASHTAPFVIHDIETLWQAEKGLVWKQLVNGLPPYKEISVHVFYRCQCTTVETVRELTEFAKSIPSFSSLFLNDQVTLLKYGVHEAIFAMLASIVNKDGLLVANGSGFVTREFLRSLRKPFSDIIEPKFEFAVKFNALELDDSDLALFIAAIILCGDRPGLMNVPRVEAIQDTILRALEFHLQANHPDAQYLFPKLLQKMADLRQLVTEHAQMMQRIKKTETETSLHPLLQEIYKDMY
Sequence of human Retinoic Acid Receptor beta (RARb), RARB (gene 5915) (P10826 whole entry, looked up, the tested form may be a part): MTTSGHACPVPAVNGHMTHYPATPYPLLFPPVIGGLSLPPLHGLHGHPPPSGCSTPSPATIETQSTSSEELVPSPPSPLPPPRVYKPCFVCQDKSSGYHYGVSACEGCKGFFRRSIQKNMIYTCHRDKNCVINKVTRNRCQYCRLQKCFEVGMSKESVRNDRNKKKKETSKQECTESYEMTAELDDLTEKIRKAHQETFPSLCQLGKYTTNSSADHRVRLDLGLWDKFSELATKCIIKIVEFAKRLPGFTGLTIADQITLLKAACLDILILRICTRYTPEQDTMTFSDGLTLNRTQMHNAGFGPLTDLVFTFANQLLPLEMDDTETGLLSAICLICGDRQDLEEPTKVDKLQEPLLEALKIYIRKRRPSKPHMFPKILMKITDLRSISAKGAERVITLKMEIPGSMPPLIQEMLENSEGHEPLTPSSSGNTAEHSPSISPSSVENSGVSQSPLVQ
Sequence of human Peroxisome Proliferator-activated Receptor alpha (PPARa), PPARA (gene 5465) (Q07869 whole entry, looked up, the tested form may be a part): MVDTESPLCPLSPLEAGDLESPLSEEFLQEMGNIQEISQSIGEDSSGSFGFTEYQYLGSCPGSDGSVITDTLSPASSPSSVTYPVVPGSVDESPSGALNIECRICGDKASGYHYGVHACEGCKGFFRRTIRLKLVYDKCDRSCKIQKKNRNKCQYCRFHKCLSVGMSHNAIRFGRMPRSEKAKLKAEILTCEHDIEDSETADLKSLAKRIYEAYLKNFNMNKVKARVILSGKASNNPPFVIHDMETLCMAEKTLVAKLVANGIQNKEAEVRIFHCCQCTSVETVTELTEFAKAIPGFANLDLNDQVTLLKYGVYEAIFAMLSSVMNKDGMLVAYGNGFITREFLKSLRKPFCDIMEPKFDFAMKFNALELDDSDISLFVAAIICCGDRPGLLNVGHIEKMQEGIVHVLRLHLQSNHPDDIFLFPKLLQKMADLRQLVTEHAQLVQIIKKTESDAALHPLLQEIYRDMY

A word on the AC50: it is the midpoint of the concentration-response curve, whichever way the signal moves. Consider `CCOC(=O)C(O)(c1ccc(Cl)cc1)c1ccc(Cl)cc1`, for which the AC50 in experiment [1] was 34.6 µM (active); in experiment [3] it was 37.9 µM (active); in [4] it was 30.1 µM (active); in [5] it was 11.1 µM (active); in experiment [6], 18.3 µM (active); in [11], 25.3 µM (active). Moreover, the AC50 in experiment [12] is 31.1 µM (active); in experiment [13] it was 39.4 µM (active). The compound was classed as inactive in experiment [2], in experiment [7], in experiment [8], in experiment [9] and in [10].
As to `CC(C)C(=O)OCC(C)(C)C(OC(=O)C(C)C)C(C)C` (stereo not given), the outcome in experiment [1], in experiment [14], in experiment [3], in experiment [15], in experiment [8] and in experiment [16] was inactive. Further, the result in experiment [10], in [17], in experiment [11], in experiment [12] and in experiment [13] was inactive. In addition, the half-maximal activity concentration (AC50) is 31.6 µM (active) in experiment [4] and 0.483 µM (active) in [6].
For the compound `Cc1ccccc1CO[C@@H]1C[C@@]2(C(C)C)CC[C@]1(C)O2`, the outcome in [1], in experiment [2], in [3], in experiment [18], in [19] and in [4] was inactive. The outcome in experiment [7], in [8], in experiment [16], in experiment [10], in experiment [11] and in [12] was inactive. The result in experiment [13] was inactive. Besides, the AC50 is 32.3 µM (active) in experiment [5] and 5.24 µM (active) in [6].
As to `CCOCCOC(C)=O`, the outcome in [1], in experiment [2], in experiment [3], in experiment [4], in [5] and in [6] was inactive. The compound was called inactive in experiment [8], in experiment [9], in [10], in [11], in experiment [20] and in experiment [12]. Moreover, the outcome in experiment [13] was inactive.
As for `Cc1cccc(C)c1N`, the result in [1], in experiment [3], in [4], in experiment [10], in [11] and in experiment [12] was inactive. Also, the result in experiment [13] was inactive.
For `CCC(C)(CC)c1cc(NC(=O)c2c(OC)cccc2OC)on1`, the outcome in experiment [1], in experiment [2], in experiment [3], in experiment [4], in experiment [5] and in experiment [15] was inactive. Also, the compound was called inactive in experiment [8], in experiment [10], in [11], in experiment [20], in experiment [12] and in [13]. Also, the half-maximal activity concentration (AC50) in experiment [6] is 0.692 µM (active).
With `CC(C)(O)C(=O)Nc1ccc([N+](=O)[O-])c(C(F)(F)F)c1`, the outcome in [1], in [14], in [3], in experiment [4], in [6] and in [15] was inactive. For the same compound, the outcome in [7], in experiment [8], in experiment [9], in [16], in experiment [10] and in [17] was inactive. Also, the result in experiment [11], in [12] and in experiment [13] was inactive. In addition, the AC50 in [6] is 21.2 µM (active); in experiment [8], 22.8 µM (active) and 28.1 µM (active) and 15.6 µM (active).
`Nc1ccc(-c2ccc(N)cc2)cc1`: the outcome in experiment [1], in [3], in experiment [18], in experiment [4], in experiment [5] and in [6] was inactive. Besides, the result in [7], in experiment [10], in [17], in experiment [11], in experiment [20] and in experiment [12] was inactive. For the same compound, in experiment [13], the result was inactive. The half-maximal activity concentration (AC50) in experiment [8] is 27.5 µM (active).
